# From PubChem BioAssay (EPA / NIEHS)
# Inconclusive results are not listed. The source made the active and inactive calls. Rule for the calls, unless noted: active = hit-call score of the fitted dose curve at least 0.9, where 1 is the maximum; inconclusive = response in the unintended direction; inactive = score below 0.9.
# Tests used:
# [1] = molecular target: human Peroxisome Proliferator-activated Receptor alpha (PPARa), PPARA (gene 5465) (UniProt Q07869); assay: ATG_PPARa_TRANS: Attagene TRANS-FACTORIAL HepG2 Assay for human Peroxisome Proliferator-activated Receptor alpha (PPARa) (AID 2283001);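 for AC50: potency for gain of reporter signal over DMSO so agonist or activator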
# Outline: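 Cells (HepG2) are transfected with multiple reporter transcription units, exposed to chemical for 24 h, then total RNA is reverse-transcribed and amplified. Labelled products are quantified by capillary electrophoresis; induction is referenced to DMSO.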
# [2] = molecular target: human Retinoic Acid Receptor beta (RARb), RARB (gene 5915) (UniProt P10826); assay: ATG_RARb_TRANS: Attagene TRANS-FACTORIAL HepG2 Assay for human Retinoic Acid Receptor beta (AID 2283004)
# Outline: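 HepG2, transient MRTU transfection, NR–Gal4 chimera, 24 h treatment; RT-PCR plus CE fluorescence detection of reporter mRNA; gain of signal vs DMSO.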
# [3] = molecular target: Peroxisome proliferator-activated receptor gamma (Homo sapiens) (UniProt P37231); assay: ATG_PPARg_TRANS: Attagene TRANS-FACTORIAL HepG2 Assay for human Peroxisome Proliferator-activated Receptor-gamma (PPARg) (AID 2283007)
# Outline: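 Transient transfection of HepG2 with GAL4-UAS-driven reporter units; chemical dosing 24 h; total RNA → oligo(dT) RT → PCR with reporter primers → 6-FAM primer extension → HpaI digest 2 h 37 C → capillary electrophoresis. Positive direction vs DMSO.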
# [4] = molecular target: Nuclear receptor subfamily 1 group I member 2 (Homo sapiens) (UniProt O75469); assay: ATG_PXR_TRANS: Attagene TRANS-FACTORIAL HepG2 Assay for human Pregnane X Receptor (PXR) (AID 2283008)
# Outline: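 Transient HepG2 transfectants carrying multiplexed reporter transcription units; PXR activity read through a Gal4 chimera. 24 h exposure. RT-PCR/CE fluorescence; upward curve fit referenced to DMSO.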
# [5] = molecular target: human RAR-related Orphan Receptor gamma (RORg), RORC (gene 6097) (UniProt P51449); assay: ATG_RORg_TRANS: Attagene TRANS-FACTORIAL HepG2 Assay for human RAR-related Orphan Receptor gamma (RORg) (AID 2283011)
# Outline: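 Activity is scored as increase in GAL4-UAS reporter mRNA over DMSO, detected by fluorescent RT-PCR and capillary electrophoresis in HepG2 cells transiently expressing a RORg-Gal4 chimera, 24 h after dosing.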
# [6] = molecular target: Retinoic acid receptor alpha (Homo sapiens) (UniProt P10276); assay: ATG_RARa_TRANS: Attagene TRANS-FACTORIAL HepG2 Assay for human Retinoic Acid Receptor alpha (RARa) (AID 2283005)
# Outline: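 HepG2 cells transiently transfected with multiple reporter units expressing chimeric RARα-GAL4 fusion, with GAL4-UAS-driven reporters. After 24 h compound exposure, reporter mRNA induction quantified by RT-PCR and capillary electrophoresis with fluorescent labeling; gain-of-signal fitted relative to DMSO control.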
# [7] = molecular target: human Retinoic Acid Receptor gamma (RARg), RARG (gene 5916) (UniProt P13631); assay: ATG_RARg_TRANS: Attagene TRANS-FACTORIAL HepG2 Assay for human Retinoic Acid Receptor gamma (RARg) (AID 2283009)
# Outline: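 TRANS format measured activity of exogenous NR-GAL4 fusion (RARg) in transfected HepG2 liver cells after 24 h dosing. Induced reporter RNA was detected by RT-PCR/capillary electrophoresis fluorescence, analysed in the positive direction against DMSO.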
# [8] = molecular target: human Retinoid X Receptor beta (RXRb), RXRB (gene 6257) (UniProt P28702); assay: ATG_RXRb_TRANS: Attagene TRANS-FACTORIAL HepG2 Assay for human Retinoid X Receptor beta (RXRb) (AID 2283013)
# Outline: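 Chimeric receptor-Gal4 activity was assessed in transiently transfected human HepG2 cells after 24 h exposure. Transcripts from GAL4-UAS reporters were quantified by fluorescent RT-PCR and capillary electrophoresis, with DMSO as negative control and baseline.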
# [9] = molecular target: human Vitamin D Receptor (VDR), VDR (gene 7421) (UniProt P11473); assay: ATG_VDR_TRANS: Attagene TRANS-FACTORIAL HepG2 Assay for human Vitamin D Receptor (VDR) (AID 2283022)
# Outline: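 Fluorescence of labelled reporter cDNA fragments, resolved by capillary electrophoresis, gives mRNA induction after 24 h treatment of HepG2 cells carrying transfected Gal4-fusion reporter units. Activity is fitted in the positive direction with DMSO as baseline.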
# [10] = read-out: Intercellular Adhesion Molecule 1 (ICAM1), ICAM1 (gene 3383); assay: BSK_3C_ICAM1: BioMAP Diversity Plus: 3C Assay for Intercellular Adhesion Molecule 1 (ICAM1) Biomarker Activity (AID 2283003; active = hit-call score of the fitted dose curve at least 0.9, where 1 is the maximum; inactive = score below 0.9); conditions: primary human endothelial cells (HUVEC); actives raise or lower the signal
# Outline: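 Chemicals are dosed onto primary human umbilical vein endothelium (3C system). After 24 h, ICAM-1 is measured by ELISA, and responses are fitted bidirectionally relative to DMSO.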
# [11] = BSK_3C_Proliferation: Cell Proliferation Assessment in the BioMAP Diversity Plus: 3C Assay (AID 2283006; active = hit-call score of the fitted dose curve at least 0.9, where 1 is the maximum; inactive = score below 0.9); conditions: primary human endothelial cells (HUVEC)
# Outline: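 Cells (human umbilical vein endothelial, sub-confluent) receive test chemical; after 48 h they are fixed in 10% trichloroacetic acid, stained with 0.1% SRB and read at 560 nm. Activity is referenced to DMSO, fitting increases and decreases.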
# [12] = molecular target: human RAR-related Orphan Receptor beta (RORb), RORB (gene 6096) (UniProt Q92753); assay: ATG_RORb_TRANS: Attagene TRANS-FACTORIAL HepG2 Assay for human RAR-related Orphan Receptor beta (RORb) (AID 2283010)
# Outline: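 Transfect HepG2 with multiple GAL4-UAS reporter transcription units; dose chemicals for 24 h; isolate RNA, reverse-transcribe and PCR-amplify reporter sequences; label, digest and resolve fragments by capillary electrophoresis; fit increases relative to DMSO.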
# [13] = molecular target: Retinoic acid receptor RXR-alpha (Homo sapiens) (UniProt P19793); assay: ATG_RXRa_TRANS: Attagene TRANS-FACTORIAL HepG2 Assay for human Retinoid X Receptor alpha (RXRa) (AID 2283012)
# Outline: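 Measures exogenous chimeric NR-GAL4 activity in transfected HepG2 liver cells after 24 h of dosing. Induced reporter mRNA was detected by RT-PCR with capillary electrophoresis, and gain of signal was analysed against DMSO.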
# [14] = molecular target: human Thyroid Receptor alpha (THRa1), THRA (gene 7067) (UniProt P10827); assay: ATG_THRa1_TRANS: Attagene TRANS-FACTORIAL HepG2 Assay for human Thyroid Receptor alpha (THRa1) (AID 2283014)
# Outline: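 First, HepG2 cells receive multiple GAL4-UAS reporter units and the chimeric receptor. They are then dosed for 24 h, after which RNA is reverse-transcribed, amplified, labelled, HpaI-cut and sized by capillary electrophoresis; gain relative to DMSO is scored.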
# [15] = read-out: E-selectin (Homo sapiens) (UniProt P16581); assay: BSK_3C_Eselectin: BioMAP Diversity Plus: 3C Assay for Eselectin Biomarker Activity (AID 2283015; active = hit-call score of the fitted dose curve at least 0.9, where 1 is the maximum; inactive = score below 0.9;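 note: cell surface E-selectin protein quantified by ELISA 24 h after dosing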); conditions: primary human endothelial cells (HUVEC); actives raise or lower the signal
# Outline: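 Human vascular endothelium from umbilical vein is exposed to test chemicals for 24 h. E-selectin levels are read by ELISA and compared with DMSO controls.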
# [16] = read-out: Interleukin-1 alpha (IL1a), IL1A (gene 3552); assay: BSK_BE3C_IL1a: BioMAP Diversity Plus: BE3C Assay for Interleukin-1 alpha (IL1a) Biomarker Activity (AID 2283016; active = hit-call score of the fitted dose curve at least 0.9, where 1 is the maximum; inactive = score below 0.9); conditions: primary human bronchial epithelial cells; actives raise or lower the signal
# Outline: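 Signal from IL-1a ELISA, taken 24 h after chemical dosing of human bronchial epithelial cells, is compared with DMSO as baseline using bidirectional curve fitting.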
# [17] = read-out: Monocyte Chemoattractant Protein-1 (MCP1), CCL2 (gene 6347); assay: BSK_4H_MCP1: BioMAP Diversity Plus: 4H Assay for Monocyte Chemoattractant Protein-1 (MCP1) Biomarker Activity (AID 2283018; active = hit-call score of the fitted dose curve at least 0.9, where 1 is the maximum; inactive = score below 0.9); conditions: primary human endothelial cells (HUVEC); actives raise or lower the signal
# Outline: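 Endothelial cells from umbilical vein were treated with test chemical, then after 24 h MCP-1 levels were quantified by ELISA; endpoint values came from bidirectional fitting with DMSO as baseline of activity.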
# [18] = read-out: Human Leukocyte Antigen - DR isotype (HLADR), HLA-DRA (gene 3122); assay: BSK_3C_HLADR: BioMAP Diversity Plus: 3C Assay for Human Leukocyte Antigen - DR isotype (HLADR) Biomarker Activity (AID 2283019; active = hit-call score of the fitted dose curve at least 0.9, where 1 is the maximum; inactive = score below 0.9;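 note: ELISA of cell-surface HLA-DR on HUVEC 24 h after dosing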); conditions: primary human endothelial cells (HUVEC); actives raise or lower the signal
# Outline: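 Endothelial cells from human umbilical vein are treated with test chemical; after 24 h, HLA-DR levels are measured by ELISA. Data are fitted in both directions using DMSO as the baseline.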
# [19] = read-out: Interleukin-8 (IL8), CXCL8 (gene 3576); assay: BSK_3C_IL8: BioMAP Diversity Plus: 3C Assay for Interleukin-8 (IL8) Biomarker Activity (AID 2283020; active = hit-call score of the fitted dose curve at least 0.9, where 1 is the maximum; inactive = score below 0.9); conditions: primary human endothelial cells (HUVEC); actives raise or lower the signal
# Outline: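 Endothelial primary cells of human umbilical vein origin are dosed with chemical; after 24 h the IL-8 biomarker is measured by ELISA, and concentration–response is fitted in both directions versus DMSO.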
# [20] = molecular target: human Peroxisome Proliferator-activated Receptor delta (PPARd), PPARD (gene 5467) (UniProt Q03181); assay: ATG_PPARd_TRANS: Attagene TRANS-FACTORIAL HepG2 Assay for human Peroxisome Proliferator-activated Receptor delta (PPARd) (AID 2283002)
# Outline: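 HepG2 cells transiently transfected with multiplexed GAL4-UAS reporter units and exogenous chimeric NR-Gal4 proteins; 24 h compound exposure. Reporter mRNA measured by RT-PCR, 6-FAM labelling, HpaI digestion and capillary electrophoresis; gain of signal versus DMSO.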
# Chain of human Retinoid X Receptor beta (RXRb), RXRB (gene 6257) (P28702 whole entry, looked up, the tested form may be a part): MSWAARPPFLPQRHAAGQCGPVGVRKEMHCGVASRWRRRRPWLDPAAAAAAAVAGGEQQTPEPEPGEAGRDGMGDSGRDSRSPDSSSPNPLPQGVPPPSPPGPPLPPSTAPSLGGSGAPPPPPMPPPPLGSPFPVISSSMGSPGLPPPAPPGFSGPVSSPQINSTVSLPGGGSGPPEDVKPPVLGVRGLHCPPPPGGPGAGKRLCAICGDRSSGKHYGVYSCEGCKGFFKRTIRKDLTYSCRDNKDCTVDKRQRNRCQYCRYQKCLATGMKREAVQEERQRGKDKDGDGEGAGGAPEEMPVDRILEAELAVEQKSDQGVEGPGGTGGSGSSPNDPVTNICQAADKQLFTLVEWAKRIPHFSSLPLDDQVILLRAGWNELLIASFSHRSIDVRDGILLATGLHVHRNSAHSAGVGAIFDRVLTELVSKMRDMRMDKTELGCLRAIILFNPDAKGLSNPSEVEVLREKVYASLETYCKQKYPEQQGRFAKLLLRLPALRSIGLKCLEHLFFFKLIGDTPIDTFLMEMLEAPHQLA
# Chain of human Peroxisome Proliferator-activated Receptor alpha (PPARa), PPARA (gene 5465) (Q07869 whole entry, looked up): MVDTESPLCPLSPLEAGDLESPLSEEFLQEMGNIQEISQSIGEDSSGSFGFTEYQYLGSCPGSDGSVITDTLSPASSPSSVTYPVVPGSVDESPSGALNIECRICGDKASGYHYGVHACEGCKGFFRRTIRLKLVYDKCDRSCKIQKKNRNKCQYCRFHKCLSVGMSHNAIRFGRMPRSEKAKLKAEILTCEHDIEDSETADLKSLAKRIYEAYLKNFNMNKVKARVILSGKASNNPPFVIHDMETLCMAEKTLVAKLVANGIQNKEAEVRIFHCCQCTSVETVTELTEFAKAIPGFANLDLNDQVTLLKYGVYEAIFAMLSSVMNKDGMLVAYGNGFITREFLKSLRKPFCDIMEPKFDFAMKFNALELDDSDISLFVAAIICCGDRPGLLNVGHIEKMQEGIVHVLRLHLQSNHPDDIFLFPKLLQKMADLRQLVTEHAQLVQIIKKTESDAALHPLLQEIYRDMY
# Chain of Retinoic acid receptor RXR-alpha (Homo sapiens) (P19793 whole entry, looked up, the tested form may be a part): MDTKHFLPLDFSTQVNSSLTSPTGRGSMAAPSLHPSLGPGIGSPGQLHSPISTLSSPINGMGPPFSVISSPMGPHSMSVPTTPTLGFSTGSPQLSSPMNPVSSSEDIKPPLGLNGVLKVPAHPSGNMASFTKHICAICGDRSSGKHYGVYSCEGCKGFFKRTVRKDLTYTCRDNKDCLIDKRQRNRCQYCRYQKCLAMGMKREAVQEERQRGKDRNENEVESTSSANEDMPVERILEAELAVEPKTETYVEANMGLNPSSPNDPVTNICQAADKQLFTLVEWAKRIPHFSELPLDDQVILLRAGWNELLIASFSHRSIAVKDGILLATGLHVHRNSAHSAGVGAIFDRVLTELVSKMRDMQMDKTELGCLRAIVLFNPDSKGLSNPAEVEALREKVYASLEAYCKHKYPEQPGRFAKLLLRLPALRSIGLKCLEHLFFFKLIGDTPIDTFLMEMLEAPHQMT
# Chain of human Retinoic Acid Receptor beta (RARb), RARB (gene 5915) (P10826 whole entry, looked up, the tested form may be a part): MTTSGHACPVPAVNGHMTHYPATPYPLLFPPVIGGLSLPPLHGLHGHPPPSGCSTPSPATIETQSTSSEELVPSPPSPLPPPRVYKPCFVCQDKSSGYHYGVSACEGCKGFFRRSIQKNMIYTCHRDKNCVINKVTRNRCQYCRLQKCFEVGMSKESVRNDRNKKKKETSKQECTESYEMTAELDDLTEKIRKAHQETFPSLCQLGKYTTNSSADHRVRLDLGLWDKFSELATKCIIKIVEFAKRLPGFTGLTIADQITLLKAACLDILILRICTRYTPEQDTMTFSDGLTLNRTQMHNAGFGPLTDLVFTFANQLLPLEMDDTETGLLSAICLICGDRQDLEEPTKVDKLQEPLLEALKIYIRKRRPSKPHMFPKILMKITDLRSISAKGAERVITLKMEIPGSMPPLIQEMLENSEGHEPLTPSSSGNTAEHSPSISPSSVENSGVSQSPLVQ
# Chain of human Peroxisome Proliferator-activated Receptor delta (PPARd), PPARD (gene 5467) (Q03181 whole entry, looked up, the tested form may be a part): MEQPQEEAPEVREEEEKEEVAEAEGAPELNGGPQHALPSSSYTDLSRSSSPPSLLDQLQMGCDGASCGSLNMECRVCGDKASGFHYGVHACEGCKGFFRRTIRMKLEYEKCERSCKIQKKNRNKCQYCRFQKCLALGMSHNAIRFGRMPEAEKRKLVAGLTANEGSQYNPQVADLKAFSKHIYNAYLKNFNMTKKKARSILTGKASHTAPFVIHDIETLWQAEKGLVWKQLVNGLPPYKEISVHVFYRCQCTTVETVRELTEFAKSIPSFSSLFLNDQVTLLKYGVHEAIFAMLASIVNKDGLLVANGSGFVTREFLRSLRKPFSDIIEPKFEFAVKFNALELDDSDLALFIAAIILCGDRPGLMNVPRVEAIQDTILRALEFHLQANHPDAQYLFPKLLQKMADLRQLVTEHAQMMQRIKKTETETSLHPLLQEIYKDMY
# Chain of Nuclear receptor subfamily 1 group I member 2 (Homo sapiens) (O75469 whole entry, looked up, the tested form may be a part): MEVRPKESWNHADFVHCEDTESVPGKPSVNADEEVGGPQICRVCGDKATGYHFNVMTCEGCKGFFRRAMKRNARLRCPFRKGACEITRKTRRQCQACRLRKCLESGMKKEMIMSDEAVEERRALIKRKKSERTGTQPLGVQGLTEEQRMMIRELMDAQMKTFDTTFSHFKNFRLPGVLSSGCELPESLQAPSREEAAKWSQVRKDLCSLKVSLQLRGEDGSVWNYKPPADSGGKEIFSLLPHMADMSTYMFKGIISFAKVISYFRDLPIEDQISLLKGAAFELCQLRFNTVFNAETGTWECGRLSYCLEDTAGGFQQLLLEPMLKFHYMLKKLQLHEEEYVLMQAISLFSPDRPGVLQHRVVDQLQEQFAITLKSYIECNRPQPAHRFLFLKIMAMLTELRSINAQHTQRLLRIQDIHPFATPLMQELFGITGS
# Chain of human RAR-related Orphan Receptor gamma (RORg), RORC (gene 6097) (P51449 whole entry, looked up, the tested form may be a part): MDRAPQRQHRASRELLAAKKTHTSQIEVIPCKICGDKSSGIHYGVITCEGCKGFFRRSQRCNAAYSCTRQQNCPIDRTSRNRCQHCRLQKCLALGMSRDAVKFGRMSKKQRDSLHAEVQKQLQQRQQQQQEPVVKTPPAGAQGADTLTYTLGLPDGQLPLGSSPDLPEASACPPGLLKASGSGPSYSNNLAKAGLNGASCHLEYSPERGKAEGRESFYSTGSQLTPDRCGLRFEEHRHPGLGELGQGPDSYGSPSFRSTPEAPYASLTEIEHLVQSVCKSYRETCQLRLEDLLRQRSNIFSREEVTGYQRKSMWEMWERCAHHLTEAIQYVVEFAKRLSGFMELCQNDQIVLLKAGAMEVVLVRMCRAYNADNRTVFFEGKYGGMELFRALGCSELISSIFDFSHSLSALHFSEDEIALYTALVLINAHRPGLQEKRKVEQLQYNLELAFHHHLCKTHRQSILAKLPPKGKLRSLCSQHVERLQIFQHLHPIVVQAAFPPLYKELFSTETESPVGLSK
# Chain of human Retinoic Acid Receptor gamma (RARg), RARG (gene 5916) (P13631 whole entry, looked up, the tested form may be a part): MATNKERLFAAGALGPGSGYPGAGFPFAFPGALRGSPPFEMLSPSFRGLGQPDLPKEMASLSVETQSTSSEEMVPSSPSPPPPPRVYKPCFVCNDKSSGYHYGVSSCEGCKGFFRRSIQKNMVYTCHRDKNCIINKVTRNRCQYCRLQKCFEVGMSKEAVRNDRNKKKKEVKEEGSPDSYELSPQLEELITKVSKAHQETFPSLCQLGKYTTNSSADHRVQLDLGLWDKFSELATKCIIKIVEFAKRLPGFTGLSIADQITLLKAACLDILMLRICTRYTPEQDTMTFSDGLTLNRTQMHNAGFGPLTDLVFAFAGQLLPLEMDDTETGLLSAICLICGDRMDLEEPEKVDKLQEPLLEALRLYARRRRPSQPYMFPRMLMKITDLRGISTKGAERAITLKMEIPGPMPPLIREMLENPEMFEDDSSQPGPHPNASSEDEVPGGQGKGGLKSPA
# Chain of human RAR-related Orphan Receptor beta (RORb), RORB (gene 6096) (Q92753 whole entry, looked up, the tested form may be a part): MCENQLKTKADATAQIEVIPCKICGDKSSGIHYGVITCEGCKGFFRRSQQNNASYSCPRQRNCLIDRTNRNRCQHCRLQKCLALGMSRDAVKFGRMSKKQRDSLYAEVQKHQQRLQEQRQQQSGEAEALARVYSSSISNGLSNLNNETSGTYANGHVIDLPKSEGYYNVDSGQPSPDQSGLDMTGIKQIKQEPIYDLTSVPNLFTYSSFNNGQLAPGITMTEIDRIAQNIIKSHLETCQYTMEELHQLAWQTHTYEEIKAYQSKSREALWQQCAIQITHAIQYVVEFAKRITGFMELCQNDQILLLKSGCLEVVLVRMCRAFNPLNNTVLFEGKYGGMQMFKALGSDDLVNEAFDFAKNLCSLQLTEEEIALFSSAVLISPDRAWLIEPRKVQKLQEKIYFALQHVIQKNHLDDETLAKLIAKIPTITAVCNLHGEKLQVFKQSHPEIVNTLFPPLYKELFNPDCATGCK
# Chain of human Thyroid Receptor alpha (THRa1), THRA (gene 7067) (P10827 whole entry, looked up, the tested form may be a part): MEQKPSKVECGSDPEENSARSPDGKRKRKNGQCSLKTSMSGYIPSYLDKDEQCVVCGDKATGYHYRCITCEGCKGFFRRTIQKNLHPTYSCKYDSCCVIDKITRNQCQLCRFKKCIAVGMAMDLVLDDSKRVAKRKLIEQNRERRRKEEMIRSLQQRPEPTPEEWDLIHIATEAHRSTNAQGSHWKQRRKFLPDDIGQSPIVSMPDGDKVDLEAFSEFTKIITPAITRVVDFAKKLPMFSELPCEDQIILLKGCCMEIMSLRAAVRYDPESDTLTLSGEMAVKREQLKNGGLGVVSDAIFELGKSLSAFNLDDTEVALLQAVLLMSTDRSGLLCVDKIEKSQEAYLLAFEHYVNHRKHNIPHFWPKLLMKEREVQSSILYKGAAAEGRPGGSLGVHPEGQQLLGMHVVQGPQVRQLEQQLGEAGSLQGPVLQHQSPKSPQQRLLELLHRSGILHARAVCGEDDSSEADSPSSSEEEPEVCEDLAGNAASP
compound,measurement,setting,value
Nc1cccc(C(F)(F)F)c1,outcome,[1],inactive
same,outcome,[2],inactive
same,outcome,[3],inactive
same,outcome,[4],inactive
same,outcome,[5],inactive
CCCCCCCCCCCCCCCC[n+]1ccccc1,outcome,[1],inactive
same,outcome,[2],inactive
same,outcome,[6],inactive
same,outcome,[3],inactive
same,outcome,[4],inactive
same,outcome,[7],inactive
same,outcome,[8],inactive
same,AC50,[9],26.8 µM (active)
N#[N+]c1ccc2c(S(=O)(=O)[O-])cccc2c1O,outcome,[1],inactive
same,outcome,[10],inactive
same,outcome,[11],inactive
same,outcome,[7],inactive
same,outcome,[12],inactive
same,outcome,[13],inactive
same,outcome,[8],inactive
same,outcome,[14],inactive
same,outcome,[15],inactive
same,outcome,[16],inactive
same,outcome,[17],inactive
same,outcome,[18],inactive
same,outcome,[19],inactive
same,outcome,[9],inactive
CC(C)C1=CC2=CC[C@@H]3[C@](C)(CCC[C@@]3(C)C(=O)O)[C@H]2CC1,outcome,[1],inactive
same,outcome,[2],inactive
same,AC50,[3],43.9 µM (active)
same,AC50,[4],1.55 µM (active)
same,outcome,[12],inactive
same,outcome,[13],inactive
same,outcome,[14],inactive
same,outcome,[9],inactive
CN(C)c1ccc(N=Nc2ccccc2C(=O)O)cc1,AC50,[1],23.2 µM (active)
same,outcome,[20],inactive
same,AC50,[3],27.5 µM (active)
same,outcome,[13],inactive
same,outcome,[9],inactive
O=Nc1ccc(O)cc1,outcome,[1],inactive
same,outcome,[10],inactive
same,outcome,[2],inactive
same,outcome,[11],inactive
same,outcome,[5],inactive
same,outcome,[13],inactive
same,outcome,[8],inactive
same,outcome,[14],inactive
same,outcome,[15],inactive
same,outcome,[16],inactive
same,outcome,[17],inactive
same,outcome,[18],inactive
same,outcome,[19],inactive
[Cl][Nd]([Cl])[Cl],outcome,[1],inactive
same,outcome,[20],inactive
same,outcome,[4],inactive
same,outcome,[7],inactive
same,outcome,[5],inactive
same,outcome,[14],inactive
CCCCC(CC)COC(=O)c1ccccc1 (stereo unspecified),outcome,[1],inactive
same,outcome,[2],inactive
same,outcome,[3],inactive
same,outcome,[4],inactive
same,outcome,[12],inactive
same,outcome,[13],inactive
same,AC50,[8],60.9 µM (active)
same,outcome,[14],inactive
same,outcome,[9],inactive
CC=CC(F)(F)C(F)(F)C(F)(F)F,outcome,[1],inactive
same,outcome,[20],inactive
same,outcome,[3],inactive
same,outcome,[4],inactive
same,outcome,[13],inactive
same,outcome,[8],inactive
same,outcome,[14],inactive
same,outcome,[9],inactive
C[C@]12C=CC(=O)C=C1CC[C@@H]1[C@@H]2[C@@H](O)C[C@@]2(C)[C@H]1CC[C@]2(O)C(=O)CO,outcome,[1],inactive
same,outcome,[20],inactive
same,AC50,[4],25.9 µM (active)
same,outcome,[12],inactive
same,outcome,[5],inactive
same,outcome,[13],inactive
O=C(C=Cc1ccccc1)OCc1ccccc1,outcome,[1],inactive
same,outcome,[20],inactive
same,outcome,[4],inactive
same,outcome,[12],inactive
same,outcome,[5],inactive
CCCCCCCC/C=C\CCCCCCCC(=O)OCCO,AC50,[1],8.71 µM (active)
same,outcome,[20],inactive
same,AC50,[3],4.78 µM (active)
same,outcome,[4],inactive
same,outcome,[13],inactive
same,AC50,[8],17.7 µM (active)
same,outcome,[9],inactive
CCOC(=O)Cc1cccc2ccccc12,outcome,[1],inactive
same,outcome,[2],inactive
same,outcome,[6],inactive
same,AC50,[3],44.5 µM (active)
same,outcome,[4],inactive
same,outcome,[7],inactive
same,outcome,[13],inactive
same,AC50,[8],89.4 µM (active)
same,outcome,[14],inactive
same,outcome,[9],inactive
O=c1[nH]nc(-c2ccc([N+](=O)[O-])o2)o1,outcome,[1],inactive
same,outcome,[20],inactive
same,outcome,[4],inactive
same,outcome,[12],inactive
same,outcome,[13],inactive
same,outcome,[8],inactive
same,outcome,[14],inactive
